D2 PAM-1: positively modulates the human D2 dopamine receptor allosterically. HEK293 T-REx D2, calcium flux, EC20 dopamine potentiation. potentiation, % at 10 µM. 340,000 compounds, 0.34% hits;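 active means potentiation over 3 SD above the plate norm, cut at about 30% in these data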
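Cells plated with tetracycline inducer and held overnight at 30 C; calcium dye loaded 30–90 min at room temperature; baseline taken, compound added and read 180 s; EC20 dopamine then added and read 180 s.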
D2 ag-1: agonists of human D2 dopamine receptor (beta-arrestin) | activation, % (concentration not given with the values) | 360,000 compounds, 0.084% hits | P14416 | DiscoveRx PathHunter D2 beta-arrestin, luminescence, 90 min; 100% = 57 uM dopamine signal; in the data active means activation above about 40%; inconclusive means between about 15% and that limit
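Agonist mode: compounds alone added to overnight-plated D2 PathHunter cells for 90 min at 37 C, with 57 uM final dopamine (EC100) defining full response. Beta-arrestin recruitment detected by chemiluminescent reagent, read after 1 h at ambient temperature.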
D2 PAM-2: positive allosteric modulators of human D2 dopamine receptor | P14416 | DiscoveRx D2 beta-arrestin cells, luminescence, 90 min; 100% = 57 uM dopamine signal | potentiation, % (no concentration beside the values) | 360,000 compounds, 0.23% hits; in the data active means potentiation above about 50%; inconclusive means mostly about 30% to 49%
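PathHunter D2 cells, attached overnight at 37 deg C, received compound in DMSO plus dopamine at EC20 (50 nM final) for 90 min at 37 deg C. Beta-arrestin recruitment was read as luminescence after 1 h with detection reagent at ambient temperature.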
D2 antag: antagonizes the human D2 dopamine receptor; HEK293 TREx D2 cells, calcium flux, dopamine EC80; inhibition, % at 10 µM; 340,000 compounds, 2% hits; in the data active means inhibition above about 30%; inactive means below that, where a call was filed
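Cells plated overnight at 30 C with tetracycline; no-wash calcium dye, 30–90 min RT; 10 s baseline; compound pinned; 180 s read; EC80 dopamine added; another 180 s read.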
D2 ag-2: D2 dopamine receptor (human) agonism; P14416; HEK293 T-REx D2 cells, calcium flux agonist mode; activation, % at 2 µM; 340,000 compounds, 0.53% hits;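 active means activation over 3 SD above normal in the single-dose calcium agonist read, cut at about 30% in these data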
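HEK293 Trex D2 cells, tetracycline-induced, o/n 30 C 5% CO2; no-wash Ca dye, RT 30–90 min; 10-cycle baseline, 23 nl cpd added, kinetic Ca read 180 s; agonist hits = positive Ca response.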
D3 ag: D3 receptor agonism confirmed, beta-arrestin readout; shares compounds with D2 ag-2; DiscoveRx D3 beta-arrestin cells, luminescence, 90 min; Potency, µM (series often up to 76.9 µM), hits mostly activators; 2,300 compounds, 4% hits; AID 720506; further: nearly all actives have a fitted effect of over 70% in size
Target sequence (P35462 whole entry, looked up): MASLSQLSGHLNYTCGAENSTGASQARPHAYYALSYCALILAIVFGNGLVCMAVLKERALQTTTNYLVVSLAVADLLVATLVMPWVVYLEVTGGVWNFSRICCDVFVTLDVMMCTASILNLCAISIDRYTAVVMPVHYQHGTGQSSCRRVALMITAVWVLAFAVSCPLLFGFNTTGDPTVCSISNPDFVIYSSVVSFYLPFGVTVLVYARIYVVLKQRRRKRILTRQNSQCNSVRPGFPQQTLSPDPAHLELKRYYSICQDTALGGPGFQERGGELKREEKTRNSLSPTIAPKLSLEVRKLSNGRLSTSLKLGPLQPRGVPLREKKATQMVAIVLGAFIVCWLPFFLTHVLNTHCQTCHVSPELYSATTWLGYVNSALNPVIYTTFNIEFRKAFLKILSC
D2 ag-3: activates human D2 dopamine receptor in D3 counterscreen. shares compounds with D2 ag-2. DiscoveRx PathHunter D2 beta-arrestin, luminescence, 90 min; response scale: percent relative to full dopamine signal. Potency, µM (highest dose often 76.9 µM), hits mostly activators. 2,300 compounds, 5.9% hits. AID 720507; further: nearly all actives have a fitted effect of over 70% in size
Numbers stand for hits. This is a sample that favours compounds with a hit; in the whole collection about 2.4% have one here. Unless noted, the call rests on the fitted dose curve; in most records, active means well fitted activation curve with a large enough effect; inconclusive means small, poorly fitted or top-dose-only effect; inactive means flat fitted curve, though single readings scatter.

Screening O=C(CCCN1C(=O)C(c2ccccc2)Oc2cccnc21)Nc1ccccc1Cl (configuration not stated) returned D2 PAM-1 inactive, D2 ag-1 inactive, D2 PAM-2 inactive, D2 antag inactive and D2 ag-2 inactive.
CC(OC(=O)c1ccc(-n2cnnn2)cc1)C(=O)Nc1ccc(F)c(F)c1F (configuration not stated) was read as D2 PAM-1 inactive, D2 ag-1 inactive, D2 PAM-2 inactive, D2 antag inactive, D2 ag-2 inactive, D3 ag inactive and D2 ag-3 inactive.
Screening Cc1ccc(Nc2nnc(SC(C)C(=O)NCC3CCCO3)s2)cc1C (configuration not stated) returned D2 PAM-1 inactive, D2 ag-1 inactive, D2 PAM-2 inactive, D2 antag inactive and D2 ag-2 inactive.
O=C(O)c1ccc(/C=C2\SC(=S)N(Nc3ccccc3)C2=O)cc1 was read as D2 PAM-1 inactive, D2 ag-1 inactive, D2 PAM-2 inactive, D2 antag inactive, D2 ag-2 inactive, D3 ag inconclusive and D2 ag-3 inactive.
Screening O=C(NCc1ccc(F)cc1)c1cc2n(n1)CCCN(Cc1ccc(F)cc1)C2=O returned D2 PAM-1 inactive and D2 ag-2 inactive.
For Nc1nonc1-n1nnc(C(=O)N/N=C/c2ccc(F)cc2)c1-c1ccc2c(c1)OCO2 the results were D2 ag-1 inactive, D2 PAM-2 inactive, D3 ag inactive and D2 ag-3 inactive.
For CC(C)(C)c1ccc(CC(=O)N2CCC2(C)C(=O)Nc2cnc3ccccc3c2)cc1 (configuration not stated) the results were D2 ag-1 inactive and D2 PAM-2 inactive.
`Cc1ccccc1C(=O)OCc1cc(=O)n2nc(C(C)C)sc2n1` gave D2 PAM-1 inactive and D2 ag-2 inactive.
Screening Cc1ccc(NC(=O)CCC(=O)c2ccccc2)cc1 returned D2 ag-1 inactive and D2 PAM-2 inactive.
Screening CCC(=O)N1c2ccc(S(=O)(=O)N3CCN(CC)CC3)cc2CC1C (configuration not stated) returned D2 PAM-1 inactive, D2 ag-1 inactive, D2 PAM-2 inactive, D2 antag 39, D2 ag-2 48, D3 ag inactive and D2 ag-3 inactive.
`COc1ccc(C(=O)CN2CCN(c3ncccn3)CC2)cc1` gave D2 PAM-1 inactive, D2 ag-1 inactive, D2 PAM-2 inactive, D2 antag 39, D2 ag-2 80, D3 ag inactive and D2 ag-3 inactive.
`COc1ccc(CCN2CC(C(=O)N(C)CC(=O)Nc3ccc(Cl)c(C(F)(F)F)c3)CC2=O)cc1OC` (configuration not stated) gave D2 PAM-1 inactive, D2 ag-1 inactive, D2 PAM-2 inactive, D2 antag inactive, D2 ag-2 inactive, D3 ag inactive and D2 ag-3 inactive.
`Cc1sc2nc(CSCC(=O)Nc3c(F)cccc3F)[nH]c(=O)c2c1C` gave D2 PAM-1 inactive, D2 ag-1 inactive, D2 PAM-2 inactive, D2 antag inactive and D2 ag-2 inactive.
O=C(Nc1cccc2ccccc12)c1ccc([N+](=O)[O-])o1 was read as D2 PAM-1 inactive, D2 ag-1 inactive, D2 PAM-2 inactive, D2 antag inactive and D2 ag-2 inactive.
Screening COc1cc(NC(=O)C(CCSC)NS(=O)(=O)c2ccc3c(c2)oc(=O)n3C)cc(OC)c1 (configuration not stated) returned D2 PAM-1 inactive and D2 ag-2 inactive.
Screening COc1cccc(-n2cc(CNCc3c(C(=O)N(C)C)nc4ccc(Cl)cn34)cn2)c1 returned D2 PAM-1 inactive, D2 ag-1 inactive, D2 PAM-2 inactive, D3 ag inactive and D2 ag-3 inactive.
For CCOc1ccc(-n2c(=O)c3c(C)c(C)sc3n(CC(=O)NCCc3ccccc3)c2=O)cc1 the results were D2 PAM-1 inactive.
COc1ccc(OCC(O)CN2CCN(c3ccccc3)CC2)cc1 (configuration not stated) was read as D2 PAM-1 inactive, D2 ag-1 inconclusive, D2 PAM-2 inactive, D2 antag inactive, D2 ag-2 89, D3 ag inconclusive and D2 ag-3 inconclusive.
Screening OCCN(Cc1ccccc1)CC1CCCCC1 returned D2 PAM-1 inactive, D2 ag-1 inactive, D2 PAM-2 inactive, D2 antag inactive and D2 ag-2 inactive.
`CCc1cccc(NC(=O)C(c2ccccc2)N2Cc3ccccc3C2=O)c1` (configuration not stated) gave D2 PAM-1 inactive and D2 ag-2 inactive.
Screening Cc1cc(=O)n2nc(N3CCC(C(=O)NCCc4ccc(Cl)cc4)CC3)sc2n1 returned D2 PAM-1 inactive, D2 ag-1 inactive, D2 PAM-2 inactive, D2 antag inactive, D2 ag-2 43, D3 ag inactive and D2 ag-3 inactive.
For Cc1cc(C)cc(-n2c(SCC(=O)N3CCc4ccccc43)nc3c([nH]c4ccccc43)c2=O)c1 the results were D2 PAM-1 inactive and D2 ag-2 inactive.
Screening CCc1ccc2c(c1)NC(c1cccnc1)=NC(c1ccc(C(C)(C)C)cc1)=N2 returned D2 PAM-1 inactive and D2 ag-2 inactive.
`CN(Cc1ccccc1)C(=O)c1ccc(NC(=O)Cc2cccc(NC(=O)C3CCCN(C(=O)C4CCC4)C3)c2)cc1` (configuration not stated) gave D2 PAM-1 inactive, D2 ag-1 inactive, D2 PAM-2 inactive, D2 antag inactive, D2 ag-2 inactive, D3 ag inactive and D2 ag-3 inactive.
For O=C(Cn1nc(CNc2ccc(Cl)cc2)[n+]2c1CCCCC2)c1ccccc1 the results were D2 PAM-1 inactive, D2 ag-1 inactive, D2 PAM-2 inactive, D2 antag inactive and D2 ag-2 inactive.
COc1ccc(/C=C/C(=O)NC(=S)NN2CCCCC2c2cccnc2)cc1OC (configuration not stated) was read as D2 PAM-1 inactive, D2 ag-1 inactive, D2 PAM-2 inactive, D2 antag inactive, D2 ag-2 49, D3 ag inactive and D2 ag-3 inactive.
Screening OC(COCc1cccs1)CN1CCN(c2cccc(Cl)c2)CC1 (configuration not stated) returned D2 PAM-1 inactive, D2 ag-1 inconclusive, D2 PAM-2 inactive, D2 antag 43, D2 ag-2 67, D3 ag inactive and D2 ag-3 inconclusive.
`COc1ccc(OC)c(NC(=O)C2CCCN(S(=O)(=O)c3c(C)noc3C)C2)c1` (configuration not stated) gave D2 PAM-1 inactive, D2 ag-1 inactive, D2 PAM-2 inactive, D2 antag 44, D2 ag-2 inactive, D3 ag inactive and D2 ag-3 inactive.
For O=c1[nH]cnc2sc3c(c12)CN(Cc1ccccc1)CC3 the results were D2 PAM-1 inactive, D2 ag-1 inconclusive, D2 PAM-2 inactive, D2 antag 74, D2 ag-2 78, D3 ag inactive and D2 ag-3 inactive.
Screening COc1ccc2nc(C)cc(Nc3ccc(Cl)c(Cl)c3)c2c1 returned D2 PAM-1 inactive.
